Experimental findings from PubChem BioAssay AID2216 (Broad Institute, 2009) are described below.

For orientation: inhibition means the change of the read-out against control, counted positive when it falls.

Structures are written as SMILES. The whole screen tested about 300,000 compounds, of which about 3,300 (1.1%) were called active. About 6% were inconclusive and are not listed.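 How the source made its calls: active means more than half of the replicate wells show a fall in the fluorescence ratio signal beyond about 16% (limit read from the data, passing the limit was not always enough); inconclusive means exactly half of the replicate wells pass the set limit; inactive means fewer than half of replicates pass the limit.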 This excerpt belongs to a sample that is enriched for actives.

For this assay, the system named is Ran GTPase (GTP-bound) - importin-beta complex. In words: disruptors of Ran-importin-beta complex formation – biochemical, FRET, CFP-Ran, YFP-importin-beta, homogeneous, primary screen (AID 2216).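 Further: 0% = DMSO wells and 100% = Ran loaded with GDP instead of GTP.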 The settings on record: cell-free CFP-Ran/YFP-importin-beta FRET ratio; hits give high values; concentration not given here.
On to `COc1cc(Cn2c(N)c(C(=O)NCc3ccco3)c3nc4ccccc4nc32)cc(OC)c1OC`, for which the inhibition is 54% (active).

On to `CCOC(=O)C(O)(c1ccc(NC(=O)c2ccco2)c(OC)c1)C(F)(F)F` (stereo not given), for which the inhibition is -1.67% (inactive).

`COC(=O)C1=C(c2ccccc2)C[C@@H]2CC[C@H]1N2C(=O)NCc1ccco1`: the inhibition is 1.27% (inactive).

On to `C/C(=N/O)c1ccc2ccc3ccccc3c2c1`, for which the inhibition is 4.2% (inactive).

For `CC[C@H]1CC2CN3CCc4c([nH]c5ccccc45)C(C(=O)OC)(C2)C13` (stereo not given in full), the inhibition was -1.66% (inactive).
